The entries come from a sample that favours hits as a whole.
GRP78 ERSR act = qHTS for Inducers of the Endoplasmic Reticulum Stress Response (ERSR) in Human Glioma: qHTS. U87-MG GRP78 promoter luciferase reporter, 16 h. Potency, µM, for inactives: at the highest dose activation, usual class: activators. 420,000 tested, 0.02% active. AID 602332, 2012; note: series mostly up to about 76 µM; % of control where 0% means no effect; nearly all actives have a fitted effect of over 35% in size
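ERSR induction read as luciferase luminescence (Bright-Glo, 10 min at room temperature) in stably transfected human U87-MG glioma cells exposed to compounds for 16 h, using GRP78 as sensor.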
VDR inhibitor = Inhibitors of the vitamin D receptor (VDR): qHTS. Vitamin D3 receptor (Homo sapiens), P11473. Potency, µM, for inactives: max response, negative = inhibition, usual class: inhibitors. 400,000 tested, 0.93% active. VDR-SRC2-3 peptide fluorescence polarization, 2 h; note: % is set by controls: 0 for no effect and ±100 for the full control effect
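After 23 nl compound addition and a short centrifugation, plates sat for 2 hours at ambient temperature; polarization of fluorescence then indicated loss of VDR binding to peptide SRC2-3.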
Sfp PPTase inh = qHTS Assay for Inhibitors of Bacillus subtilis Sfp phosphopantetheinyl transferase (PPTase); 310,000 tested, 3.5% active; 4'-phosphopantetheinyl transferase ffp (Bacillus subtilis), Q9F4F7; Biochemical Sfp PPTase activity, qHTS; AID 1490, 2009; Potency, µM, inactives show largest response in the series, negative = inhibition, hits mostly inhibitors;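 note: the enzyme is Sfp with the accession as filed and its product quenches rhodamine fluorescence; 0% = enzyme reaction without inhibitor and -100% = no enzyme wells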
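After 15 min at room temperature with compound, 15 nM Sfp received 5 uM rhodamine-CoA plus 12.5 uM BHQ-2-ybbR (50 mM Hepes pH 7.6, 10 mM MgCl2). Rate came from the fluorescence difference over 30 min, ex 525/em 598 nm.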
G9a inh = qHTS Assay for Inhibitors of Histone Lysine Methyltransferase G9a | G9a H3K9 monomethylation, AlphaScreen, 2 h | 350,000 tested, 8.8% active | Potency, µM (series often up to 102 µM), inactives show at the highest dose activity, negative = inhibition, usual class: inhibitors | Histone-lysine N-methyltransferase EHMT2 (Homo sapiens), Q96KQ7; note: % is set by controls: 0 for no effect and ±100 for the full control effect; nearly all actives have a fitted effect of over 75% in size
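AlphaScreen detection with an anti-monomethyl H3K9 antibody quantified product after a 2 h room-temperature reaction containing 500 nM biotinylated H3K9 peptide, 20 µM SAM and 20 nM enzyme, which had been preincubated 15 min with compound.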
ALOX12 inh = Primary qHTS assay for inhibitors of human arachidonate 12S-lipoxygenase (ALOX12): Round 2. 580,000 tested, 1.1% active. Potency, µM (doses to about 108 µM), without a hit: top-dose activity change, negative = inhibition, hits mostly inhibitors. purified 12hLO, xylenol orange hydroperoxide absorbance. AID 1671190, 2021. Polyunsaturated fatty acid lipoxygenase ALOX12 (Homo sapiens), P18054; note: % is set by controls: 0 for no effect and ±100 for the full control effect
Target sequence (P18054 whole entry, looked up): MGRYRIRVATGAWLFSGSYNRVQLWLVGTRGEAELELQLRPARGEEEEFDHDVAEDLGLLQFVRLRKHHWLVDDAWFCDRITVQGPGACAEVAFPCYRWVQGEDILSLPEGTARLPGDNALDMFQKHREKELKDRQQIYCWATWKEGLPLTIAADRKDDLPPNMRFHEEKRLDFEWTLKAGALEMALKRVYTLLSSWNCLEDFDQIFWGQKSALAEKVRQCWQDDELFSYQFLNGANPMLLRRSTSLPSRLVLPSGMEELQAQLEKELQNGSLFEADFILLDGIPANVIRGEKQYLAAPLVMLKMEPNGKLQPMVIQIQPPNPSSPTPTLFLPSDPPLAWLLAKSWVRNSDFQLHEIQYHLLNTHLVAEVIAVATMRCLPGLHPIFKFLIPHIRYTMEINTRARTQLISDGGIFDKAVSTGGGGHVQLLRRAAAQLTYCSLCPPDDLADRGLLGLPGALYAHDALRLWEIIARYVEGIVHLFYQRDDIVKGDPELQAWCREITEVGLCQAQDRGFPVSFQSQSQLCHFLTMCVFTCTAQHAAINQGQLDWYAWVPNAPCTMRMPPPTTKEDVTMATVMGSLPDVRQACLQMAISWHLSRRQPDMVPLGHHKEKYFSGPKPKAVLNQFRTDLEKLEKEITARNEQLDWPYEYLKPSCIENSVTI
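Purified human 12hLO (150 nM final) in 25 mM Hepes, 0.01% Triton X-100, pH 7.0 was preincubated 15 min at room temperature with compound. Then 40 uM arachidonic acid was added, 30 min. Hydroperoxide was read by Fe-XO absorbance ratio 573/405 nm.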
The depositor's hits bear a star; ? = inconclusive; / = no result shown; ! = not active in a repeat; [ ] = another dose, or the depositor's remark. Calls come from the whole dose curve; as a rule, active = well fitted curve in the direction sought with a large enough effect; inconclusive = small, poorly fitted or top-dose-only effect, or another doubt; inactive = no such curve, though single readings can be large; an effect the other way counts as inactive or inconclusive. Potency is the fitted concentration of half-maximal effect.

SMILES	GRP78 ERSR act	VDR inhibitor	Sfp PPTase inh	G9a inh	ALOX12 inh
Cc1ncc(-c2ccc(S(=O)(=O)Nc3ccc(F)cc3C)cc2)o1	/	/	/	/	98%
COc1ccc(N2CCN(C(=O)c3ccc(Br)cc3)CC2)c([N+](=O)[O-])c1	-8%	11%	7%	45µM*	-11%
CN1CCC(N2C[C@@H]3C[C@H]2C(=O)N(Cc2ccc(OC(F)(F)F)cc2)c2ccccc2O3)CC1	/	/	/	/	17%
Cc1cc(N2CCC(C)CC2)nc2ccc(NC(=O)c3ccccc3)cc12	/	/	/	/	-25%
COc1ccccc1OCCOCCN1CCCC1	-3%	18%	-21%	25µM*	?
COc1ccc(C(=O)N[C@H]2CO[C@H]3[C@@H]2OC[C@@H]3n2nnnc2-c2cccc(OC)c2)cc1	/	/	/	/	14%
CC1(C)C(c2ccccc2)=NC(c2ccccc2)N1O (configuration not stated)	-2%	9%	-3%	?	-34%
CCOC(=O)c1c(=O)n(O)c2ccc(C)cc2[n+]1[O-]	3%	11%	-10%	50µM*	?
CC(C)CC(=O)Nc1nonc1-c1ccc(Br)cc1	/	/	/	/	-7%
O=S(=O)(c1ccc(Cl)cc1)c1nc(-c2ccccc2Br)oc1NCc1ccccc1	-3%	-12%	/	?	-9%
Cc1ccc(C)c(C(=O)CSc2nnnn2C)c1	/	/	/	/	-17%
O=C(CN(CC1CCOC1)C1CC1)NC1CC1 (configuration not stated)	/	/	/	/	-12%
Cc1ccc(/C(O)=C2\C(=O)C(=O)N(C)C2c2ccccc2[N+](=O)[O-])cc1 (configuration not stated)	-6%	-26%	-13%	2%[0.501 µM]	-23%
CCOC(=O)CSc1nnc(-c2ccc(S(=O)(=O)N3CCOCC3)cc2)n1-c1ccccc1	-3%	8%	-2%	6%[12.7 µM]	-8%
CC(C)CCNCC(O)CON=C1c2ccccc2-c2ccccc21 (configuration not stated)	-3%	8%	35µM*	-23%	-10%
CCCCCOc1ccc(Br)cc1/C(C)=N/NC1=NCCN1	-13%	-6%	?	8.9µM*	?
Cc1ccc(S(=O)(=O)N2CC(=NO)C2)cc1	-3%	-2%	4%	45µM*	?
O=C(Oc1ccc(=O)n(-c2ccccc2)n1)c1ccc(F)cc1	-5%	?	3%	?	-16%
CCSc1nnc(C(C)NC(=O)c2ccc(OC)cc2)n1C (configuration not stated)	-2%	/	/	/	14%
Cn1c(SCC(=O)c2ccccc2)nnc1-c1ccc(O)cc1	7%	-21%	79µM*	-5%[12.7 µM]	-23%
CSc1cccc(NC(=O)CCc2ncc(-c3ccccc3)o2)c1	/	/	/	/	1%
Nc1sc2c(c1C(=O)NC1CCS(=O)(=O)C1)CCC2 (configuration not stated)	-4%	-7%	18µM*	7.1µM*	/
Cc1ccc(C(=O)N2Cc3ccccc3CC2C(=O)O)cc1 (configuration not stated)	-1%	14%	20%	35µM*	-19%[57.4 µM]
COc1ccc(NC(=O)CSc2cn[nH]n2)cc1OC	-4%	-2%	10%	35µM*	-2%
Cn1c(=O)c2[nH]c(CN3CCN(c4ccccc4F)CC3)nc2n(C)c1=O	/	/	/	/	0%
SMILES	GRP78 ERSR act	VDR inhibitor	Sfp PPTase inh	G9a inh	ALOX12 inh
CC(C)c1ccc(CN2C[C@@H]3C(=O)N(CCc4ccccc4)C(=O)[C@@H]3C2)cc1	/	/	/	/	39%
CN(C)CCCn1c(=S)[nH]c2ccccc2c1=O	-2%	-10%	?	50µM*	-20%
O=C1[C@@H]2C[C@@H](O)CN2C2(CN(Cc3ccccn3)C2)C(=O)N1Cc1ccccc1Cl	/	/	/	/	57%[176 µM]
N#CC1=C2SCC(O)(c3ccccc3)N2C(=O)CC1c1cccs1 (configuration not stated)	0%	-7%	18µM*	50µM*	-18%
CCOc1cc(N2CCOCC2)c(OCC)cc1NC(=O)CSc1ncn[nH]1	-9%	-13%	-64%	45µM*	-3%
O=C1CC(Sc2nnc(-c3ccccc3)o2)C(=O)N1c1ccccc1 (configuration not stated)	7%	-5%	22µM*	?	0%
Cc1ccc(NC(=O)CN2CCN(c3ccccn3)CC2)c(Cl)c1	2%	14%	79µM*	-47%[59 µM]	0%
COc1ccccc1CCC(=O)N1CCN(S(=O)(=O)c2cc(C(F)(F)F)ccc2Cl)CC1	-2%	-6%	/	8.9µM*	?
Cc1ccc(NC(=O)[C@H](NC(=O)[C@@H]2Cc3ccccc3CN2)c2ccccc2)cc1	4%	15%	-9%	/	-25%
Cc1cccc(OCC(=O)Nc2ccc(S(=O)(=O)N3CCCC3)cc2)c1	-3%	-23%	?	32µM*	?
CC(=O)c1ccc(N2CCN(CC(O)COC(c3ccccc3)c3ccccc3)CC2)cc1 (configuration not stated)	-6%	27%	?	20µM*	?
CC(C(=O)N(C)C1CCS(=O)(=O)C1)N1C(=O)/C(=C/c2cccs2)SC1=S (configuration not stated)	2%	-14%	9%	-69%	?
C/C(=N\NC(=O)c1ccncc1)C1CC1	/	/	/	/	29%
CSC1=NSC2=NC(=O)/C(=C/c3coc4ccccc4c3=O)C(=N)N12	-2%	50µM*	-23%	?	?
COCCCN1CCc2[nH]c(=S)[nH]c(=O)c2C1	-2%	?	50µM*	35µM*	-6%
COCCCNC(=S)N1CCN(Cc2ccc3c(c2)OCO3)CC1	-4%	-5%	-12%	14µM*	-18%
O=C1C=C(N2CCCCC2)C2(CCCCC2)O1	-1%	-15%	23%	8%	-8%
COc1ccc(C(=O)Nc2nc(C)cc(C)n2)cc1[N+](=O)[O-]	-2%	-5%	7%	7%[59 µM]	-8%
O=C1C(=O)N(CCN2CCOCC2)C(c2cccnc2)/C1=C(/O)c1ccc(Cl)cc1 (configuration not stated)	-6%	20%	12%	50µM*	-10%
O=C(CSc1oc(-c2ccccc2)nc1S(=O)(=O)c1ccc(Cl)cc1)c1ccccc1	-2%	-4%	/	11µM*	7.9µM*
COC(=O)CC(C)CCC=C(C)C (configuration not stated)	/	/	/	/	0%[176 µM]
C=CCOc1ccc(/C=C2\SC(=S)N(C(C(=O)O)c3ccccc3)C2=O)cc1 (configuration not stated)	-5%	79µM*	-9%	?	?
Cn1c(-c2ccc(F)cc2)cnc1NCc1ccc(F)cc1	0%	5%	-25%	18µM*	?
O=C(Cc1c[nH]c2ccccc12)N1CCCN(c2cc(-c3ccc(Br)cc3)[nH]n2)CC1	/	/	/	/	7%
O=C(Cc1ccccc1)Nc1ccnn1C1CCN(Cc2cc3ccccc3s2)CC1	/	/	/	/	8%
C[N+]1(CCCCC[N+]2(C)CCCC2)CCCC1	3%	-2%	3%	12%	/
Cc1ccc2cc(NC(=O)c3ccc(C(C)(C)C)cc3)ccc2n1	1%	12%	79µM*	17%	1%
Cc1c(CCC(=O)N2CCCCC2)c(=O)oc2cc(O)ccc12	/	/	/	/	-29%
O=C(Nc1ccc(C(=O)O)cc1)/C(=C\c1ccco1)NC(=O)c1ccccc1	10%	-11%	20µM*	/	0%

Bioassay records deposited in PubChem by National Center for Advancing Translational Sciences (NCATS).
